NPC1 prom act: activates the NPC1 promoter; actives 2.4% (n = 320,000); Huh7 NPC1 promoter luciferase reporter, 24 h; Potency, µM (doses to about 9.22 µM), most hits filed as activators; also: nearly all actives have a fitted effect of over 60% in size
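Luminescence read-out of NPC1 promoter-driven luciferase in stably transfected Huh7 cells; compounds delivered in DMSO and left 24 h at 37C, 5% CO2, qHTS titration format.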
Rab9 promoter act: Rab9 promoter activation. Huh7 Rab9 promoter-luciferase reporter, luminescence, 24 h. Potency, µM (top dose mostly 9.22 µM), actives largely listed as activators. actives 2.8% (n = 320,000); also: nearly all actives have a fitted effect of over 60% in size
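Stable Rab9-luc Huh7, 1500 cells/well, 2 h settle; cmpd in DMSO, 24 h, 37 °C/5% CO2; luciferase reagent 10 min RT; luminescence.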
KinaseGlo FLuc: blocks Kinase-Glo luciferase, a counter-screen artifact; Kinase-Glo luciferase, ATP luminescence, 8 min; Potency, µM (highest dose often 38.3 µM), hits mostly inhibitors; actives 0.28% (n = 200,000); AID 1379; also: nearly all actives have a fitted effect of over 60% in size
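Light output from Kinase-Glo luciferase with luciferin and 10 uM ATP in 50 mM imidazole pH 7.2, KCl, MgCl2, Tween 20, BSA; compound pin-delivered, 8-min ambient incubation, then luminescence read.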
ELG1 genotox: inducers of genotoxicity in HEK293T ELG1-luciferase cells; HEK293T ELG1-luciferase reporter, luminescence, 16 h; Potency, µM (titrated, usually from 46 µM), actives largely listed as activators; actives 1.3% (n = 330,000); AID 504466; also: nearly all actives have a fitted effect of over 60% in size
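After overnight (16 hr) compound treatment at 37 °C, ELG1-luciferase HEK293T cells were lysed with ONE-Glo; luminescence quantified 30 min later at room temperature.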
SMN2 splice enh: enhancers of SMN2 splice variant expression. Potency, µM (series often up to 46.1 µM), most hits filed as activators. HEK293 SMN2-luciferase splicing reporter, luminescence, 30-36 h. actives 2.8% (n = 210,000). AID 1458; also: nearly all actives have a fitted effect of over 55% in size
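HEK293 cells carry an SMN2 […]–luciferase reporter in which exon 7 inclusion puts luciferase in frame. Cells were plated 10-12 h before compound addition, then incubated 30-36 h at 37C. ONE-Glo luminescence was read; sodium butyrate at 4.5 mM final served as control.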
FLuc modulator: inhibits or activates purified firefly luciferase, miR-21 counter-screen. P08659. purified FLuc, Km substrates, luminescence inhibition. Potency, µM (doses to about 57.5 µM), hits mostly inhibitors. actives 6.9% (n = 360,000). AID 588342; also: nearly all actives have a fitted effect of over 55% in size
Target sequence (P08659 whole entry, looked up): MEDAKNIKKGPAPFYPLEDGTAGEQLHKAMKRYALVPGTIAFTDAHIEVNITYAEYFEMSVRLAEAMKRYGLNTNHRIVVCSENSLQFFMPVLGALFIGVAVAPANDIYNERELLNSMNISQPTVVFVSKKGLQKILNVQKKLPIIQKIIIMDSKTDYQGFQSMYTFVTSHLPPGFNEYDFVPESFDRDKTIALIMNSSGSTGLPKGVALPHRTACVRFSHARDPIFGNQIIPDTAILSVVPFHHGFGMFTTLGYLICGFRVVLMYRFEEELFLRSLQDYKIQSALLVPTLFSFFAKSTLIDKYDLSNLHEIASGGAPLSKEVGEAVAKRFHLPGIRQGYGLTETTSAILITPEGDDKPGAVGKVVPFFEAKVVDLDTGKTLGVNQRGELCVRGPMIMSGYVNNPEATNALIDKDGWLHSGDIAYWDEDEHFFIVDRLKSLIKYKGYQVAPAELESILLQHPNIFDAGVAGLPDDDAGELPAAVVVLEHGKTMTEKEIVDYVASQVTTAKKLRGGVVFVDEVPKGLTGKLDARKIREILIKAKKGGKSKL
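Purified P. pyralis luciferase, 10 nM final, with Km-level 10 uM D-luciferin and 10 uM ATP in 50 mM Tris acetate pH 7.5, 10 mM Mg acetate, 0.01% Tween-20, 0.05% BSA; 6-point qHTS titration about 60 µM downward; luminescence read.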
Each line names hits and unclear results; the compound was inactive in the other large screens. Rows were chosen to be rich in hits. Some 7.3% of all compounds tested hit in one or more screens of this group. Calls follow the shape of the dose curve; as a rule, active = well fitted curve in the direction sought with a large enough effect; inconclusive = small, poorly fitted or top-dose-only effect, or another doubt; inactive = no such curve, though single readings can be large; an effect the other way counts as inactive or inconclusive.

O=C(N/N=C/c1ccncc1)c1ccc2c(c1)OCO2	SMN2 splice enh inconclusive, FLuc modulator 26.9µM
Cc1cc(Cl)ccc1OCC(=O)NNC(=O)c1cccnc1	FLuc modulator 19µM (no result: KinaseGlo FLuc, SMN2 splice enh)
c1cncc(-c2nc(NCCN3CCOCC3)c3ccccc3n2)c1	none (no result: NPC1 prom act, Rab9 promoter act, ELG1 genotox, FLuc modulator)
O=C(CSc1nncs1)Nc1ccc2c(c1)OCCO2	NPC1 prom act inconclusive, Rab9 promoter act inconclusive, ELG1 genotox 14.6µM, FLuc modulator inconclusive
Cc1nn(-c2ccccc2)c(C)c1-c1ccccc1O	none (no result: KinaseGlo FLuc, SMN2 splice enh)
O=C(Nc1nnc(-c2cccs2)o1)c1cc(-c2ccccc2)nc2ccccc12	FLuc modulator 19µM
O=[N+]([O-])c1cc(/C=N/N2CCN(C3c4ccccc4-c4ccccc43)CC2)ccc1Cl	none
CC(=O)Oc1ccc(/C=C/C(=O)CC2OC(Oc3cc(OC(C)=O)c4c(c3)O[C@@H](c3ccc(OC(C)=O)cc3)CC4=O)C(OC(C)=O)C(OC(C)=O)C2OC(C)=O)cc1 (stereo partly specified)	none (no result: NPC1 prom act, Rab9 promoter act, ELG1 genotox, SMN2 splice enh, FLuc modulator)
CCn1cc(Cl)c(C(=O)Nc2ccc(OC)c(OC)c2)n1	Rab9 promoter act inconclusive, FLuc modulator 15.1µM
Cc1csc(NC(=O)c2cnccn2)n1	NPC1 prom act inconclusive, Rab9 promoter act inconclusive, KinaseGlo FLuc inconclusive, ELG1 genotox inconclusive, FLuc modulator inconclusive
N#Cc1c(-n2ncnc2-c2ccc(Br)cc2)sc2c1CCCCC2	FLuc modulator 1.2µM (no result: NPC1 prom act, Rab9 promoter act, KinaseGlo FLuc, ELG1 genotox)
CC1CCN(c2nc3ccc(C(=O)NCc4ccccc4Cl)cc3s2)CC1	FLuc modulator 6.75µM (no result: NPC1 prom act, Rab9 promoter act, KinaseGlo FLuc, ELG1 genotox)
CCOc1ccc(NC(=O)c2ccc3c(SCC(=O)O)c4c(nc3c2)CCCC4)cc1	FLuc modulator 17µM
O=C(COC(=O)c1c(F)cccc1F)c1ccc[nH]1	FLuc modulator 17µM (no result: KinaseGlo FLuc, SMN2 splice enh)
COc1cccc(-c2cn3nc4c(nc3n2)CCCC4)c1	NPC1 prom act 0.63µM, Rab9 promoter act 0.71µM, KinaseGlo FLuc 10µM, ELG1 genotox inconclusive, SMN2 splice enh 1.6µM, FLuc modulator 0.76µM
O=C1c2ccccc2CN1CCSC(=S)N1CCOCC1	NPC1 prom act 3.55µM, Rab9 promoter act 3.55µM, ELG1 genotox inconclusive, SMN2 splice enh 12.6µM, FLuc modulator 12µM
CCn1c(CNC(=O)C23CC4CC(CC(C4)C2)C3)nnc1SCC(=O)Nc1ccc(F)cc1	none (no result: NPC1 prom act, Rab9 promoter act, KinaseGlo FLuc, ELG1 genotox)
CCOC(CNC(=O)c1ccc2nc(N3CCC(C)CC3)sc2c1)OCC	NPC1 prom act inconclusive, Rab9 promoter act inconclusive, ELG1 genotox inconclusive, FLuc modulator 17µM
COc1cc(/C=C2\N=C(c3ccccc3)OC2=O)ccc1OC(C)=O	FLuc modulator 15µM (no result: KinaseGlo FLuc, SMN2 splice enh)
O=c1c(/C=N/OCc2ccc(Cl)cc2Cl)c[nH]n1-c1cccc(Cl)n1	FLuc modulator 11µM
CC(=O)c1ccc(NC(=O)CC2Oc3ccc(C)cc3NC2=O)cc1 (stereo unspecified)	none (no result: NPC1 prom act, Rab9 promoter act, KinaseGlo FLuc, ELG1 genotox)
COc1cc2c(cc1OC)C1C(=O)c3ccc4c(c3OC1CO2)C=CC(C)(C)O4 (stereo unspecified)	none (no result: NPC1 prom act, Rab9 promoter act, ELG1 genotox, FLuc modulator)
Cc1nn(-c2ccccc2)c(-n2cccc2)c1C(=O)NCCCN1CCN(c2ccccc2F)CC1	none (no result: NPC1 prom act, Rab9 promoter act, KinaseGlo FLuc, ELG1 genotox)
O=C(NC1CCCC1)c1ccc2c(=O)n(Cc3ccccc3)c(SCc3ccccc3F)nc2c1	none (no result: NPC1 prom act, Rab9 promoter act, KinaseGlo FLuc, ELG1 genotox, SMN2 splice enh)
O=C(C1CCC1)N1CCCc2cc(S(=O)(=O)Nc3ccc(F)cc3)ccc21	none (no result: NPC1 prom act, Rab9 promoter act, KinaseGlo FLuc, ELG1 genotox, SMN2 splice enh)
Cc1cc2nn(-c3cccc4ccccc34)nc2cc1N	NPC1 prom act inconclusive, Rab9 promoter act 2.82µM, ELG1 genotox 13µM, SMN2 splice enh 12.6µM, FLuc modulator 4.78µM
Cc1cc(C)n2ncc(/C(N)=N/OC(=O)Nc3ccc(Cl)cc3)c2n1	FLuc modulator inconclusive (no result: KinaseGlo FLuc, SMN2 splice enh)
CC(C)(C)C(=O)OCc1cc(=O)n2nc(C3CC3)sc2n1	none (no result: NPC1 prom act, Rab9 promoter act, KinaseGlo FLuc, ELG1 genotox, SMN2 splice enh)
COc1cccc(NC(=O)Nc2cccc(C(=O)O)c2)c1	NPC1 prom act inconclusive, Rab9 promoter act inconclusive, FLuc modulator 0.17µM (no result: SMN2 splice enh)
O=C(NCCc1ccccc1)c1noc2c1CCc1ccccc1-2	Rab9 promoter act inconclusive

Screens from PubChem BioAssay.
